According to ChEMBL document CHEMBL1961873, “Compounds: GSK PKIS; Assays: Nanosyn kinase panel” (2012):

What was measured:
[1] = target: Tyrosine-protein kinase receptor UFO (Homo sapiens) (UniProt P30530); details: at 1 µM
[2] = target: Tyrosine-protein kinase Blk (Homo sapiens) (UniProt P51451); details: at 0.1 µM
[3] = target: Tyrosine-protein kinase Blk (Homo sapiens) (UniProt P51451); details: at 1 µM
[4] = target: T1, Cytoplasmic tyrosine-protein kinase BMX (Homo sapiens) (UniProt P51813); details: at 0.1 µM
T1 sequence (whole entry): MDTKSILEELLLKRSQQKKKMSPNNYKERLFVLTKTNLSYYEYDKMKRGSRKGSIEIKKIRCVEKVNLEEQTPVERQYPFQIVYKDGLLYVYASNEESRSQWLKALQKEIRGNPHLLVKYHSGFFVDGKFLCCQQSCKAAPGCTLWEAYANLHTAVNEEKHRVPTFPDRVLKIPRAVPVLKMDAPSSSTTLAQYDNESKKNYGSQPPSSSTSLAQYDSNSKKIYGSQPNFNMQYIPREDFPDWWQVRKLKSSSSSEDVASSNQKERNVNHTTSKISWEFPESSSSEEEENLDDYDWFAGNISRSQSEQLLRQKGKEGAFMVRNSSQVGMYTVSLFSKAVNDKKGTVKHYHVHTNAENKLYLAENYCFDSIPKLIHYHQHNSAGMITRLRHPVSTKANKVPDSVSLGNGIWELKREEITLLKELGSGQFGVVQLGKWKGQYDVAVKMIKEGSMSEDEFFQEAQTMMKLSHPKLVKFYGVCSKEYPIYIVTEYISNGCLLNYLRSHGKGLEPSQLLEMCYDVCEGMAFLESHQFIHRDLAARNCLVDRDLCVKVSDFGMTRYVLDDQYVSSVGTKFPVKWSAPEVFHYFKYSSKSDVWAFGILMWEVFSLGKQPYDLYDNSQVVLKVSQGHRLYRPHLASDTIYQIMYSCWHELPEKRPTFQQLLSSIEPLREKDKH

[5] = target: T1, Cytoplasmic tyrosine-protein kinase BMX (Homo sapiens); details: at 1 µM
[6] = target: Protein-tyrosine kinase 6 (Homo sapiens) (UniProt Q13882); details: at 0.1 µM
[7] = target: Protein-tyrosine kinase 6 (Homo sapiens) (UniProt Q13882); details: at 1 µM
[8] = target: Tyrosine-protein kinase BTK (Homo sapiens) (UniProt Q06187); details: at 0.1 µM
[9] = target: Tyrosine-protein kinase BTK (Homo sapiens) (UniProt Q06187); details: at 1 µM
[10] = target: Tyrosine-protein kinase CSK (Homo sapiens) (UniProt P41240); details: at 0.1 µM;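 note: value given is the averaged percent inhibition of CSK kinase activity, from the GSK PKIS kinase inhibitor set screening panel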
Tyrosine-protein kinase CSK (Homo sapiens), sequence (P41240 2-450 limits assumed): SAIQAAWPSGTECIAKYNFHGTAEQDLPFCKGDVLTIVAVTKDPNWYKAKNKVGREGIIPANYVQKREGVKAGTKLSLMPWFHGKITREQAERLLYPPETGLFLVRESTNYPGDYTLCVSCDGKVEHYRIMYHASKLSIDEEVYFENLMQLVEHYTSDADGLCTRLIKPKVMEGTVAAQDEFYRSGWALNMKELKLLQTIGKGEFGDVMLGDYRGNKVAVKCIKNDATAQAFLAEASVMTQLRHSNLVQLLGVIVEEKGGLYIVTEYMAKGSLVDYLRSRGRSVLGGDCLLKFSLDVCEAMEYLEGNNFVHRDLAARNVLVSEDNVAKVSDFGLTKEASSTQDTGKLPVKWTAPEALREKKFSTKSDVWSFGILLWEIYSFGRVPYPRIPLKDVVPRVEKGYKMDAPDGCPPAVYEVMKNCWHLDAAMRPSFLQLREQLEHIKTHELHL

Tyrosine-protein kinase Blk (Homo sapiens), sequence (P51451 2-505 limits assumed): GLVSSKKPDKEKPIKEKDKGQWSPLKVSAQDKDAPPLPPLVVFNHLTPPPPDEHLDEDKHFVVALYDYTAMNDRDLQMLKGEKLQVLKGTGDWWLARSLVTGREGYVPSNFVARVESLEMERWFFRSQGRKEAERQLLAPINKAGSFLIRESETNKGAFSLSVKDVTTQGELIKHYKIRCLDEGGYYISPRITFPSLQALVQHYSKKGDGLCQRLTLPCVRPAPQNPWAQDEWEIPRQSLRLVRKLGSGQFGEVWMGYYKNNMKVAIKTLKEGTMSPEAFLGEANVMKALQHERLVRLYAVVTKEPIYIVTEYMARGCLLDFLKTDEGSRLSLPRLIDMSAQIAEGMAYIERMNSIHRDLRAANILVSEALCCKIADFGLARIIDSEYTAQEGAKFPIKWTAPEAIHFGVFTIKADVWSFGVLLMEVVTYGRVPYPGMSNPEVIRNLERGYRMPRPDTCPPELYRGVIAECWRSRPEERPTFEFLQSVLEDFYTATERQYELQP
Protein-tyrosine kinase 6 (Homo sapiens), sequence (Q13882 whole entry, looked up): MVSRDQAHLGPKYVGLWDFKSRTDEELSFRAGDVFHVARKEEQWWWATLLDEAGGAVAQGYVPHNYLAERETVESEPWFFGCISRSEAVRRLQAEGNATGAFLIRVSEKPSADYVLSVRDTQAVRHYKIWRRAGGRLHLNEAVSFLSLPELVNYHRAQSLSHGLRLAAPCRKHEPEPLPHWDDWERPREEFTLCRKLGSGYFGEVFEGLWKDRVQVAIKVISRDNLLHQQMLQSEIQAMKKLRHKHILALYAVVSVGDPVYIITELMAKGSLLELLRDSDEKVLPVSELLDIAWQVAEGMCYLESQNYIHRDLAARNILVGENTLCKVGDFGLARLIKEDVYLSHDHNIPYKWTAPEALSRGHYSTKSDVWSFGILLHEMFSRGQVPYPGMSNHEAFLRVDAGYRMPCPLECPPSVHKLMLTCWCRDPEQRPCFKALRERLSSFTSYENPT
Tyrosine-protein kinase receptor UFO (Homo sapiens), sequence (P30530 whole entry): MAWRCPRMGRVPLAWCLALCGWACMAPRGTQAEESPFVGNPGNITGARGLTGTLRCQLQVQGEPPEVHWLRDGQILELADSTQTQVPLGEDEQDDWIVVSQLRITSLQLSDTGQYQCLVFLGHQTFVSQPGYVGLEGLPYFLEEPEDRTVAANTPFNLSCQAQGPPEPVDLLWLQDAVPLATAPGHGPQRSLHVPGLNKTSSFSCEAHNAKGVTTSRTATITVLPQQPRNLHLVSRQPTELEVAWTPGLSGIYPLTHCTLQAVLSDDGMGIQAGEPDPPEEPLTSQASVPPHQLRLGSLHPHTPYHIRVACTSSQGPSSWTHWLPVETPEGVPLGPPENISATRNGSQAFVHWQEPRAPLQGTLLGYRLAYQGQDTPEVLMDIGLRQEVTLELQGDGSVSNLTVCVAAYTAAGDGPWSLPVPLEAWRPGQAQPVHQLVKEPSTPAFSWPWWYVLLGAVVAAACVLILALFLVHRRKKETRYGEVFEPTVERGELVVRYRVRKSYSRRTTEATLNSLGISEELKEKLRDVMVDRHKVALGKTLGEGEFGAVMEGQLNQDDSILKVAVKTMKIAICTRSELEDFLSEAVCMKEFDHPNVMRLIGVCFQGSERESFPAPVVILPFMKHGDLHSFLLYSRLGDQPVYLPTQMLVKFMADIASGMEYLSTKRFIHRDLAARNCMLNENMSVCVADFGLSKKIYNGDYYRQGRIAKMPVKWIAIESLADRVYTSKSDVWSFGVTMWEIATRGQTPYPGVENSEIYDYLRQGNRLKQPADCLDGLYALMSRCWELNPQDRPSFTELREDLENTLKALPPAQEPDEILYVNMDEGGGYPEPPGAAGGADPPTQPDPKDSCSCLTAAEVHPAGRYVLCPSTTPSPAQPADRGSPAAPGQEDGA
Tyrosine-protein kinase BTK (Homo sapiens), sequence (Q06187 whole entry): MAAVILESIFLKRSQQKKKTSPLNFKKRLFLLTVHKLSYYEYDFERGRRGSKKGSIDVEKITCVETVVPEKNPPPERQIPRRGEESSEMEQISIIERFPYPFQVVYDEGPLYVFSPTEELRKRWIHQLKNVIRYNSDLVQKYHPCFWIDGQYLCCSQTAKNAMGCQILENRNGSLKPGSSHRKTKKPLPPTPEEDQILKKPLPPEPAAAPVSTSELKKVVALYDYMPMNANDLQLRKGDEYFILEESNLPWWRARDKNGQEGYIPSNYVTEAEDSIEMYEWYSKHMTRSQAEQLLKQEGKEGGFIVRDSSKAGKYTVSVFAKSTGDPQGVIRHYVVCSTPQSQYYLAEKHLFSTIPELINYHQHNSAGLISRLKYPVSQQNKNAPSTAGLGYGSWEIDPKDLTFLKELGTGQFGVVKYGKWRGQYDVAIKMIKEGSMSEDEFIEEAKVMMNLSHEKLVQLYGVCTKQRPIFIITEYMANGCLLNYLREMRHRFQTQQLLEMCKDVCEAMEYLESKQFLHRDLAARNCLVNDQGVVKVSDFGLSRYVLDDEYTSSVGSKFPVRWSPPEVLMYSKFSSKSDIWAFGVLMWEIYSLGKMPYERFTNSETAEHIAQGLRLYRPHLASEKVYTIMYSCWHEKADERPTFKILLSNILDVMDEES

Compound | inhibition [1] | inhibition [2] | inhibition [3] | inhibition [4] | inhibition [5] | inhibition [6] | inhibition [7] | inhibition [8] | inhibition [9] | inhibition [10]
CS(=O)(=O)CCNCc1ccc(-c2ccc3ncnc(Nc4ccc(OCc5ccccc5)c(Cl)c4)c3c2)o1 | 1.26% | 0.85% | 7.53% | 0.69% | 4.31% | 0.7% | 14.7% | -0.28% | 0.13% | 0.67%
CC1=C(C(=O)Nc2ccc3[nH]ncc3c2)C(c2ccc3ccccc3c2)CC(=O)N1 (stereo unspecified) | -3.18% | 13.4% | 58.5% | -1.63% | 3.91% | 3.76% | 6.55% | 0.23% | 11.4% | 4.44%
Cn1cc(C=C2C(=O)Nc3cccnc32)c2ccccc21 | 19.1% | – | – | 3.27% | 4.89% | 0.63% | 2.28% | 1.87% | 3.46% | 1.5%
Nc1ncnc2occ(-c3ccc(NC(=O)Nc4cccc(C(F)(F)F)c4)cc3)c12 | 45.3% | 7.81% | 49.1% | 20.4% | 71.3% | 2.23% | 7.46% | 0.15% | 6.68% | 7.62%
CS(=O)(=O)Nc1ccc(N/C=C2\C(=O)Nc3ccccc32)cc1 | 4.47% | 0.62% | 18.2% | -1.58% | 0.63% | -4.62% | -2.23% | -1.06% | -0.9% | -9.22%
CCn1c(-c2nonc2N)nc2cncc(C(=O)N3CCNCC3)c21 | -9.66% | 2.72% | 4.31% | 6.75% | 8.89% | 4.01% | 5.31% | -1.34% | 1.16% | 4.39%
Fc1cccc(COc2ccc(Nc3ncnc4sc(-c5cccs5)cc34)cc2Cl)c1 | 1.51% | 1.15% | 3.35% | 1.58% | 4.35% | -1.94% | 2.02% | -0.95% | -0.95% | 2.73%
COc1cc(C)c(NC(=O)CN(C)C)cc1Nc1nc(Nc2cccc(F)c2C(N)=O)c2cc[nH]c2n1 | 63.7% | 0.68% | 4.45% | 0.07% | 2.64% | 3.06% | 23.8% | 0.31% | 0.16% | 1.05%
Cc1nnc(-c2ccc(C)c(-c3ccc(C(=O)Nc4cccc(C#N)c4)cc3)c2)o1 | – | 2.41% | 3.76% | 4.54% | 2.78% | 2.27% | 2.95% | -0.22% | 1.88% | 0.99%
CC(=O)Nc1cccc(C#Cc2cncnc2Nc2ccc(OCc3cccc(F)c3)c(Cl)c2)n1 | 1.38% | 1.94% | 1.82% | 1.43% | 0.97% | -2.54% | 1.12% | 0.29% | 0.86% | -1.09%
COc1cc2ncn(-c3cc(OCc4ccccc4Cl)c(C(N)=O)s3)c2cc1OC | 2.44% | 1% | 23.1% | 1.94% | 4.4% | 0.65% | 7.77% | -0.87% | 1.14% | 0.5%
N#Cc1c(NC(=O)c2cccc3ccccc23)sc2c1CCCC2 | -1.11% | 1.28% | 2.44% | 3.61% | 2.91% | 3.4% | 3.17% | -1.4% | 0.24% | 0.06%
CCn1c(-c2nonc2N)nc2cncc(C(=O)N3CC[C@H](N)C3)c21 | -4.01% | 2.69% | 3.09% | 2.23% | 0.56% | 4.5% | 8.63% | -0.23% | -1.15% | 5.91%
Cc1nn(C)c2cc(N(C)c3ccnc(Nc4cccc(S(N)(=O)=O)c4)n3)ccc12 | -1.13% | 5.53% | 46.8% | 8.2% | 35.1% | 10.8% | 52% | -0.96% | 6.74% | 5.24%
CC(C)=Cc1cccc2c1/C(=N/Nc1ccc(S(N)(=O)=O)cc1)C(=O)N2 | 5.18% | 3.01% | 31.1% | -0.19% | 6.64% | 1.35% | -1.64% | 1.86% | 3.95% | 0.6%
Cc1ccc(C(=O)NC2CCCCC2)cc1-c1ccc(C(=O)NCC2CC2)cc1 | 3.11% | 2.04% | 3.76% | 2.45% | 4.53% | 1.79% | 3.75% | 1.78% | 3.37% | 2.72%
Nc1nc(-c2ccccn2)c(-c2ccc3ncccc3n2)s1 | -4.26% | 2.58% | 1.8% | -0.49% | 3.73% | 2.76% | 7.02% | 1.06% | 0.04% | 9.09%

Compound | inhibition [1] | inhibition [2] | inhibition [3] | inhibition [4] | inhibition [5] | inhibition [6] | inhibition [7] | inhibition [8] | inhibition [9] | inhibition [10]
CS(=O)(=O)CCNCc1nc(-c2ccc3ncnc(Nc4ccc(F)c(Cl)c4)c3c2)cs1 | 0.38% | 1.92% | 7.95% | 0.99% | 7.67% | 1.05% | 5.15% | 0.64% | 4.51% | 2.86%
NC(=O)c1cccc(Nc2nccc(Nc3cccc4[nH]ncc34)n2)c1 | 7.82% | 9.56% | 66.3% | 21.6% | 73.8% | 68.6% | 99.7% | 3.23% | 19.9% | -2.2%
CC1=C(C(=O)Nc2ccc3[nH]ncc3c2)C(c2ccc(F)cc2)NC(=O)N1 (stereo unspecified) | -2.9% | 0.5% | 3.91% | -3.23% | 1.24% | 1.78% | 5.55% | -0.15% | -1.83% | 0.78%
CN1CCC(C(=O)Nc2n[nH]c3nnc(-c4ccccc4)cc23)CC1 | – | 3.19% | 1.79% | 4.52% | 3.87% | 4.01% | 6.78% | -0.63% | -0.24% | 4.02%
Nc1ncnc2occ(-c3ccc(NC(=O)Nc4cc(C(F)(F)F)cc(C(F)(F)F)c4)cc3)c12 | 22.1% | 2.66% | 36.5% | 4.42% | 49.9% | 1.52% | 2.35% | 2.44% | 9.01% | 3.53%
CN(C)c1cc2c(Nc3ccc4nc(Cc5ccccc5)[nH]c4c3)ncnc2cn1 | -3.19% | 5.31% | 26.3% | 1.17% | 21.5% | 4.68% | 6.35% | 1.64% | 4.82% | 17.4%
COc1cc2c(cc1Nc1nc(N3CCc4ccccc43)c3cc[nH]c3n1)N(C(=O)CN(C)C)CC2 | 21.4% | 0.59% | 4.28% | -0.34% | 4.16% | 1.24% | 0.03% | 1.01% | 2.65% | 3.07%
CCc1cccc(NC(=O)Nc2ccc(Oc3ccc4nc(NC(=O)OC)[nH]c4c3)cc2)c1 | 25.5% | 2.34% | 0.6% | -1.67% | 1.67% | 1.3% | 1.76% | 1.67% | 1.57% | 4.01%
COc1ccc(-c2coc3ncnc(N)c23)cc1 | -2.11% | 1.6% | 5.06% | 7.73% | 6.07% | 3.81% | 11.8% | 0.04% | 2.7% | 2.45%
COc1ccc(-c2nn3ncccc3c2-c2ccnc(Nc3ccc(Cl)c(C(F)(F)F)c3)n2)cc1 | -2.97% | 1.79% | 2.85% | 2.75% | 2.33% | 3.82% | 4.81% | 0.66% | 0.36% | -0.37%
NS(=O)(=O)c1cccc(-c2ccc3c(NC(=O)C4CC4)n[nH]c3c2)c1 | 2.37% | -0.75% | 0.74% | -2.14% | 0.66% | -2.66% | 0.49% | -0.13% | -1.52% | -7.29%
O=C(Nc1n[nH]c2nc(-c3ccco3)c(Br)cc12)C1CC1 | -1.16% | 3.07% | 20.5% | 7.33% | 4.58% | 6.01% | 3.67% | -0.13% | 4.11% | 6.94%
Fc1cccc(COc2ccc(Nc3ncnc4cc(-c5ccc[nH]5)sc34)cc2Cl)c1 | -0.12% | -2.62% | 0.69% | 2.13% | 1.82% | 1.55% | 6.36% | -5.43% | -4.27% | 2.68%
NC(=O)c1ccc(-c2nc(-c3ccccn3)c(-c3ccc4c(c3)OCO4)[nH]2)cc1 | -1.2% | 1.51% | 3.67% | 6% | 2.22% | 1.72% | 1.4% | -0.29% | 0.83% | 5.75%
COc1cc(C=NNc2ncnc3c2cnn3-c2ccccc2)ccc1O | 10.6% | 10.3% | 65.5% | 3.92% | 21.9% | 2.93% | 14.2% | 1.25% | 2.34% | 4.22%
NS(=O)(=O)c1ccc(N/N=C2\C(=O)Nc3ccc(C(=O)NCCc4c[nH]cn4)cc32)cc1 | 9.57% | 4.25% | 17.2% | -1.78% | 6.53% | 7.16% | 5.31% | 1.88% | 1.29% | 8.17%
CCCN1CCC(Oc2cc(Nc3nc(Nc4cccc(F)c4C(N)=O)c4cc[nH]c4n3)c(OC)cc2Cl)CC1 | 6.29% | 0.32% | 4.43% | -3.07% | 0.44% | 2.81% | 14.8% | 0.06% | 0.8% | -0.02%
